Screening data (PubChem BioAssay)
Rows were chosen to be rich in hits. Some 9.4% of all compounds tested hit in one or more screens of this group.
HttQ103 aggreg – inhibitors of mutant huntingtin aggregate formation in PC12 cells; 1.1% of 220,000 active; Potency, µM (top dose mostly 46.1 µM), most hits filed as inhibitors; PC12 HttQ103-GFP aggregates, Acumen cytometry, 40 h; note: nearly all actives have a fitted effect of over 60% in size
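Multiplexed with ATP-based cell death, this channel scores GFP aggregates in PC12 cells expressing inducible HTTex1-Q103-GFP. Induction used 100 nM tebufenozide; compounds were tested in concentration series.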
IMPase cell inh – cell-permeable inhibitors of inositol monophosphatase (IMPase); P97697; CHO-M1 cells, IP1 accumulation, HTRF TR-FRET ratio; inhibition (IP1 accumulation), % at 46.1 µM; 120,000 tested, under 10 active; AID 901; active = well fitted curve in the direction sought with a large enough effect in the signal ratio, not every such curve was filed as active; inconclusive = small, poorly fitted or top-dose-only effect, or a change in a side signal; inactive = no such curve, though single readings can be large or run the other way; the % refers to the signal ratio;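 note: cells stimulated with carbachol in lithium chloride buffer; higher means more IMPase inhibition seen as more IP1 and lower FRET ratio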
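Seeded CHO-M1 cells were dosed with compound at up to 46 uM, stimulated with carbachol for 30 min, then lysed in IP-One detection reagents. Higher IP1 lowers the TR-FRET signal.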
ALDH1A1 block – blocks purified human ALDH1A1 activity; Purified ALDH1A1, NADH fluorescence, propionaldehyde substrate; Potency, µM (doses to about 75.3 µM), hits mostly inhibitors; 7.3% of 220,000 active; active = well fitted inhibition curve with a large enough effect, not every such curve was filed as active; inconclusive = small, poorly fitted or top-dose-only effect, or another doubt; inactive = no such curve, though single readings can be large or run the other way
Target sequence (P00352 whole entry, looked up): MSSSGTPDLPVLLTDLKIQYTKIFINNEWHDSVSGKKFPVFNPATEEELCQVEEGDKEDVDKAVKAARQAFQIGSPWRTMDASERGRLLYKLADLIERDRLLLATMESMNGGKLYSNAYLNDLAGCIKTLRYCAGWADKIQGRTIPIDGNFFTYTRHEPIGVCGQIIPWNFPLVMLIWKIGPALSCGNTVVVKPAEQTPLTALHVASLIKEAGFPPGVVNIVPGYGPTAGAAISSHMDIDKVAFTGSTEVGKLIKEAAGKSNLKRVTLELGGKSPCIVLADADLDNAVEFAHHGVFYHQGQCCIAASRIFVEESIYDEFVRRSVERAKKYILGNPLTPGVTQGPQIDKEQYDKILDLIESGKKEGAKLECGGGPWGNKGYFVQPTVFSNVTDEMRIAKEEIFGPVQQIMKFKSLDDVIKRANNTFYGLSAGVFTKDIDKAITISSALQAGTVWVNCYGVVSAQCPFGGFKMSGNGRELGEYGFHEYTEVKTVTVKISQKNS
HPGD block – blocks human HPGD enzyme activity; P15428; 4.3% of 150,000 active; Potency, µM, hits mostly inhibitors; purified HPGD, NADH fluorescence kinetic, PGE2 substrate; active = well fitted inhibition curve with a large enough effect, not every such curve was filed as active; inconclusive = small, poorly fitted or top-dose-only effect, or another doubt; inactive = no such curve, though single readings can be large or run the other way
Target sequence (P15428 whole entry, looked up): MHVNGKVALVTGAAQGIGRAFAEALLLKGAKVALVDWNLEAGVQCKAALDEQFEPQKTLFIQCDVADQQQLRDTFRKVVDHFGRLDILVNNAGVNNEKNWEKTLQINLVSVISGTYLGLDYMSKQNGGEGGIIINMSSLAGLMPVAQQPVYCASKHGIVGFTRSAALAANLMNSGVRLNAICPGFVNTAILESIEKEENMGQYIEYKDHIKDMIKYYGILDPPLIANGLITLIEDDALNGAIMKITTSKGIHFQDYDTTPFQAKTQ
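NADH formation kinetics: reaction with 30 uM PGE2 and 1 mM NAD+ (final), 20 nM enzyme, Tris-HCl pH 8 with Tween 20, after 15 min compound preincubation at room temperature. Fluorescence change, last versus first of five reads.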
HTT ATP protect – Huntington cell model cytoprotection by ATP luminescence; PC12 HTT-Q103 induced, cytoprotection, ATP luminescence, 40 h; Potency, µM (titrated, usually from 56.4 µM), hits mostly activators; 0.14% of 230,000 active; AID 1471; note: nearly all actives have a fitted effect of over 45% in size
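Huntington model: PC12 line, ecdysone-inducible HTTQ103 exon1–GFP, tebufenozide 100 nM. Test articles in a dose series. Endpoint luminescence from cellular ATP.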
IMPase Li inh – IMPase inhibition in cells with lithium potentiation | 0.35% of 210,000 active | Potency, µM (titrated, usually from 59.4 µM), usual class: inhibitors | CHO-M1 cells, IP1 TR-FRET (IP-One), carbachol + lithium;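 note: IP1 builds up when IMPase is blocked and the TR-FRET signal falls; nearly all actives have a fitted effect of over 50% in size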
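CHO cells stably expressing M1 receptor (2000/well) were cultured 16–30 h, then exposed to compounds with a small lithium addition for 30 min at 37C. IP1 was measured by TR-FRET competition; AC50 from Hill fits.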
Large screens that a line does not name were inactive. Unless noted, calls come from the whole dose curve; as a rule, active = well fitted curve in the direction sought with a large enough effect; inconclusive = small, poorly fitted or top-dose-only effect, or another doubt; inactive = no such curve, though single readings can be large; an effect the other way counts as inactive or inconclusive.

CC/C=C\C/C=C\C/C=C\CCCCCCCCCC(=O)O	none (no result: HttQ103 aggreg, IMPase cell inh)
CCOc1cc(/C=C2/C(=N)N3OC(C)=CC3=NC2=O)ccc1OC(=O)c1ccco1	ALDH1A1 block 10µM (no result: IMPase cell inh, HPGD block)
OCC1OC(n2nc3ccccc3n2)C(O)C(O)C1O (centres undefined)	none
COc1ccc(N2C(=O)CC(Sc3nccc(C)n3)C2=O)cc1 (centres undefined)	ALDH1A1 block 22µM
CCN1C(=O)c2ccccc2S(=O)c2ccc(C(=O)N3CCOCC3)cc21 (centres undefined)	none (no result: IMPase cell inh, ALDH1A1 block, HPGD block, IMPase Li inh)
C[C@H]1[C@H]2CC[C@H]3C4CC=C5C[C@@H](N(C)C)CC[C@]5(C)C4CC[C@]23CN1C (some centres undefined)	none (no result: HttQ103 aggreg)
Cc1ccccc1S(=O)(=O)c1c(C)cc(C)n(CC(C)C)c1=O	ALDH1A1 block 7.9µM
CC(=O)c1c(C)[nH]c(C(=O)N2CCN(C(=O)c3ccco3)CC2)c1C	none
O=C(NNC(=S)Nc1ccc(Cl)cc1)c1cccs1	ALDH1A1 block 11µM (no result: IMPase cell inh, HPGD block)
Cc1nc2cnc(Oc3ccccc3)nc2n(C)c1=O	ALDH1A1 block inconclusive, HTT ATP protect inconclusive (no result: HttQ103 aggreg, IMPase cell inh, HPGD block)
Cc1cc(NC(=S)NC(=O)c2ccccc2)ccc1-c1cc2ccccc2oc1=O	ALDH1A1 block 8.9µM (no result: IMPase cell inh)
S=c1[nH]nc(CSc2nc3ccccc3s2)n1Cc1ccccc1	ALDH1A1 block inconclusive, HPGD block 13µM
CN(C)/C=C/C(=O)/C=C/c1cn(-c2ncc(C(F)(F)F)cc2Cl)c2ccccc12	HPGD block 14µM
O=C(CCCCn1c(=O)[nH]c2ccsc2c1=O)NCC1CCCO1 (centres undefined)	HPGD block 25µM
O=[N+]([O-])c1ccc2[nH]nc(-c3ccccc3)c2c1	HPGD block 14µM (no result: IMPase cell inh)
O=S(=O)(NCC(c1cccnc1)N1CCOCC1)c1ccc(Cl)cc1 (centres undefined)	ALDH1A1 block 28µM (no result: IMPase cell inh, HPGD block)
CCOC(=O)c1c(NC(=O)CSc2ncnc3ccccc23)sc(C(C)=O)c1C	HPGD block inconclusive, HTT ATP protect 2.5µM (no result: IMPase cell inh)
CC(C)OC(=O)C[C@H](NC(=O)OC(C)(C)C)c1ccccc1	none (no result: HttQ103 aggreg, IMPase cell inh, HPGD block, IMPase Li inh)
CCN(CC)S(=O)(=O)c1ccc2c3c(cccc13)C(=O)N2	HttQ103 aggreg 1.6µM, ALDH1A1 block inconclusive, HPGD block inconclusive
CCOC(=O)c1c(NC(=O)CSc2nnc(-c3ccccc3C)n2C)sc(C(C)=O)c1C	ALDH1A1 block 25µM, HPGD block inconclusive
Oc1ccccc1/C=N/Nc1ccnc(SCc2ccccc2)n1	HPGD block 28.2µM (no result: IMPase cell inh)
CC1CCc2c(sc(N)c2C(N)=O)C1 (centres undefined)	ALDH1A1 block 13µM, HPGD block inconclusive
COc1cc(-n2nnnc2SC)c(OC)cc1Cl	none (no result: HttQ103 aggreg, IMPase cell inh, HPGD block, HTT ATP protect)
CC1CN(C2CCN(S(=O)(=O)c3ccc(F)cc3)CC2)CC(C)O1 (centres undefined)	ALDH1A1 block 25µM
CC/C=C\C/C=C\C/C=C\C/C=C\C/C=C\CCCC(=O)O	none (no result: IMPase cell inh)
Cc1cc[n+](-c2[nH]c(=O)sc2/C=N/NC([S-])=Nc2ccccc2)cc1	ALDH1A1 block 25µM
CCc1ccc(NC(=O)CSc2nnc(Cc3cccn3C)n2-c2ccc(OC)cc2)cc1	ALDH1A1 block inconclusive
O=[N+]([O-])c1ccc(O)c(Nc2ncnc3ccc(Br)cc23)c1	HttQ103 aggreg 31.6µM, ALDH1A1 block inconclusive (no result: IMPase cell inh, HPGD block)
O=C1C(NS(=O)(=O)c2cccs2)=C(N2CCN(c3ccccc3)CC2)C(=O)c2ccccc21	ALDH1A1 block 3.5µM
Cn1nnnc1SCCNS(=O)(=O)c1ccccc1	none
O=C(O)[C@@H]1C[C@@H](C(=O)O)N1	none (no result: HttQ103 aggreg)
CN(CCO)c1cc(N2CCCCC2)c2nonc2c1[N+](=O)[O-]	ALDH1A1 block 16µM (no result: IMPase cell inh, HPGD block)
COC(=O)c1ccc2c(c1)S(=O)(=O)NC(=NCc1ccco1)S2	HPGD block 14µM
CCCC(=O)Nc1sc2c(c1C(=O)OCC)CC(C)(C)OC2	ALDH1A1 block inconclusive (no result: IMPase cell inh, HPGD block)
[O]=[Bi][O]C(=O)[O][Bi]=[O]	none (no result: IMPase cell inh, ALDH1A1 block, HPGD block, IMPase Li inh)
COc1ccc(-n2c(=O)cc(N3CCN(c4ccccc4F)CC3)[nH]c2=O)cc1	ALDH1A1 block 4µM
CCc1ccc[n+](-c2[nH]c(=O)sc2/C=N/NC([S-])=Nc2ccccc2)c1	ALDH1A1 block 14µM (no result: HPGD block, IMPase Li inh)
Cc1cc(F)ccc1NC(=O)CCSc1nc(-c2ccco2)cc(C(F)(F)F)n1	none (no result: HttQ103 aggreg, ALDH1A1 block, HPGD block, HTT ATP protect, IMPase Li inh)
Cc1cccc(Nc2nc(-c3ccncc3)cs2)c1	HttQ103 aggreg inconclusive, HTT ATP protect inconclusive (no result: IMPase cell inh, HPGD block)
CC(C)CN(C)Cc1c(C(=O)N2CCc3ccccc3C2)nc2ccc(Cl)cn12	ALDH1A1 block 7.94µM (no result: IMPase cell inh, HPGD block)
O=C(CSc1nnnn1C1CCCCC1)Nc1cccc(NC(=O)c2ccco2)c1	ALDH1A1 block 28µM
CC(C)=CCC/C(C)=C/CO/N=C1/[C@H]2O[C@@H]2[C@@H](O)[C@H]2[C@H]1CCn1c(=O)n(-c3ccccc3)c(=O)n12	ALDH1A1 block inconclusive (no result: HttQ103 aggreg, IMPase cell inh, HPGD block, IMPase Li inh)
O=C(NNC(=S)NCc1ccccc1)c1ccccc1OC(F)F	none (no result: IMPase cell inh, HTT ATP protect)
COc1ccc(CNc2cc(NCCCO)c([N+](=O)[O-])c3nonc23)cc1	ALDH1A1 block 10µM (no result: IMPase cell inh, HPGD block)
O=C1CC(Sc2ccc(Cl)cc2)C(=O)N1Cc1ccncc1 (centres undefined)	none (no result: IMPase cell inh, ALDH1A1 block, HPGD block, IMPase Li inh)
CN(C)c1ccc(-c2nccc(Nc3ccc(F)cc3)n2)cc1	ALDH1A1 block inconclusive (no result: HttQ103 aggreg, IMPase cell inh, HPGD block)
CCOC(=O)c1c(NC(=O)CSC(=S)N(C)C)sc(C)c1C	ALDH1A1 block 25µM (no result: IMPase cell inh, HTT ATP protect)
Cc1ccc(S(=O)(=O)c2nc(S(C)(=O)=O)sc2N(C)C)cc1	none
C/C(=N\Nc1ccc([N+](=O)[O-])cc1)c1cc2ccccc2o1	none (no result: IMPase cell inh, HPGD block)
COc1cccc(NC(=O)c2ccc(-c3ccccc3[N+](=O)[O-])o2)c1	ALDH1A1 block inconclusive (no result: IMPase cell inh, HPGD block)
COc1ccc(N2C(=O)CC(Sc3nnc(-c4ccccc4F)n3C)C2=O)cc1 (centres undefined)	HttQ103 aggreg inconclusive, ALDH1A1 block 1.8µM (no result: IMPase cell inh, HPGD block)
O=C(COC(=O)c1ccc(OC(F)F)cc1)NCCCN1CCCC1=O	none (no result: IMPase cell inh, HPGD block, IMPase Li inh)
c1ccc(CCc2nc(-c3cccnc3)no2)cc1	none
CCOC(=O)Cn1nnnc1C(C(C)C)N(Cc1cc2c(C)cc(C)cc2[nH]c1=O)C1CCCC1 (centres undefined)	ALDH1A1 block 3.5µM
